Inconclusive results are not listed. Calls of active or inactive are those of the source. Calls come from the whole dose curve.
Potency is the fitted concentration of half-maximal effect.

A short description of this test: Primary qHTS to identify inhibitors of SARS-CoV-2 cell entry (AID 1645846). Note: nearly all actives have a fitted effect of over 45% in size. The settings on record: SARS-CoV-2 pseudovirus cell entry assay, luminescence; activity change, negative = inhibition: at 57.1 µM (top of the series) unless noted; series mostly up to 57.1 µM. The source says:
Assay Provider: Wei Zheng, Ph.D.
National Center for Advancing Translational Sciences, National Institute of Health, Rockville, MD.
SARS-CoV-2 spike protein, within the viral envelope, mediates viral attachment and infection of host cells. The SARS-CoV-2 spike protein specifically binds to the host receptor ACE2 (Angiotensin-converting enzyme 2). This interaction promotes endocytosis of the viral particle, additional events lead to viral-host cell membrane fusion and release of the viral contents, allowing viral replication.
While SARS-CoV-2 requires BSL-3 facilities for live virus work, pseudotyped partices (PP) that incorporate SARS-CoV-2 spike proteins without replication elements could facilitate studies on viral entry mechanisms in a BSL-2 setting. This PP cell entry assay could also enable screening of small molecule compound libraries in BSL-2 setting to identify inhibitors of SARS-CoV-2 cell entry.
PROTOCOL TABLE (format as described by Inglese J, Shamu CE and Guy RK. 2007)
SEQUENCE No. (e.g., 1, 2, 3, etc.); […] (e.g., Cells, Incubation, Reagent, etc.); VALUE and DESCRIPTION.
1. Cells. Seed 1500 HEK293-ACE2 cells (Expi293F with stable expression of human ACE2) in 2 uL/well media (DMEM, 10% FBS, 1x L-glutamine, 1x Pen/Strep, 1 ug/ml puromycin) in white 1536-well assay plates (Greiner #782073).
2. Incubation. Incubate at 37C with 5% CO2 overnight (~16 h).
3. Compounds. Dispense 23 nL/well compounds in DMSO via pin transfer.
4. Incubation. Incubate for 1 hr at 37C 5% CO2.
5. Reagent. Dispense 2 uL/well of SARS-CoV-2-S pseudotyped particles. [a] PPs are produced with murine leukemia virus pseudotyping. [b] SARS-CoV-2-S is Wuhan-Hu-1 sequence (BEI #NR-52420) with C-terminal 19 amino acid truncation.
6. Centrifuge. […]
7. Incubation. Incubate at for 48 hr at 37C 5% CO2
8. Centrifuge. Remove supernatant with gentle centrifugation using a Blue Washer (BlueCat Bio).
9. Reagent. Dispense 4 uL/well of Bright-Glo Luciferase detection reagent (Promega #E2620).
10. Incubation. Incubate for 5 min at room temperature.
11. Detection. Read luminescence signal (Viewlux plate reader, PerkinElmer). Data was normalized with wells containing SARS-CoV-2-S PP as 100%, and wells containing bald PP (no fusion protein) as 0%.
Take `COc1cc(O)c2c(c1)C1OC1C[C@H](O)[C@H](O)C(=O)C=CC[C@H](C)OC2=O` (stereo partly specified): the Potency is 35.5 µM (active).

Turning to `COc1ccc(-c2cc(=O)c3c(O)cc(O)cc3o2)cc1O`, the call was inactive.

Turning to `O=C(CO)N1CCC(c2[nH]nc(-c3ccc(Cl)cc3)c2-c2ccncn2)CC1`, the activity change, negative = inhibition is -14.2%.

For the compound `C[C@H](Cc1ccc(O)c(O)c1)[C@@H](C)Cc1ccc(O)c(O)c1`, the activity change, negative = inhibition is -10.6%.

In the case of `Nc1cccc2c1C(=O)N(C1CCC(=O)NC1=O)C2=O` (stereo unspecified), the activity change, negative = inhibition was -12.7%.

Turning to `CCCCCCCC(=O)O`, the activity change, negative = inhibition is 1.02%.

As for `Cc1c(F)cc(C(=O)NC2CC2)cc1-c1ccc(C(=O)NCC(C)(C)C)cn1`, the activity change, negative = inhibition was -35.5%.

With `CCc1c(O)cc(O)c(C(=O)c2ccc(OCCN3CCOCC3)c(OC)c2)c1CC(=O)N(CCOC)CCOC`, the activity change, negative = inhibition is -26.7%.

Turning to `CCc1cc2c(cc1N1CCC(N3CCOCC3)CC1)C(C)(C)c1[nH]c3cc(C#N)ccc3c1C2=O`, the activity change, negative = inhibition was -34.9% [at 27.1 µM] and the “outcome” value is “inactive [at 27.1 µM]”.

Regarding `C=CC(=O)Nc1ccc2ncnc(Nc3ccc(OCc4cccc(F)c4)c(Cl)c3)c2c1`, the call was inactive.

In the case of `CC1CCN(c2cc(N3CCN(C)CC3)ccc2NC(=O)c2cc(C#N)c[nH]2)CC1`, the activity change, negative = inhibition is -17.8%.

With `Nc1nc(NCCNc2ncc(-n3ccnc3)c(-c3ccc(Cl)cc3Cl)n2)ccc1[N+](=O)[O-]`, the activity change, negative = inhibition was -29.7%.

With `Nc1cccc(-c2cc3c(Oc4cccc(O)c4)ncnc3[nH]2)c1`, the activity change, negative = inhibition is -8.51%.

For the compound `Fc1ccc(CNc2ncnc3ccc(F)cc23)cc1`, the Potency was 8.91 µM (active).

For `CC(C(=O)O)c1ccc(-c2ccccc2)c(F)c1` (stereo unspecified), the compound was called inactive and the activity change, negative = inhibition was -16.8%.

On to `COc1cc(C(C)C)c2c(c1)S(=O)(=O)N(COc1cc(=O)n3cccc(OCCN4CCCCC4)c3n1)C2=O`, for which the activity change, negative = inhibition was -36.9%.

On to `COc1ccc([C@@H]2CC(=O)c3c(O)cc(O[C@@H]4O[C@H](CO[C@@H]5O[C@@H](C)[C@H](O)[C@@H](O)[C@@H]5O)[C@@H](O)[C@H](O)[C@@H]4O)cc3O2)cc1O`, for which the activity change, negative = inhibition is -5.46%.

With `Cc1cc2nc3c(=O)[nH]c(=O)nc-3n(CC(O)C(O)C(O)CO)c2cc1C` (stereo unspecified), the compound was called inactive.

As to `CCCCOc1nc(N)c2c(n1)N(Cc1cccc(CN3CCCC3)c1)CC(=O)N2`, the activity change, negative = inhibition was -22.5%.

As for `CN(C)CC(C)(C)CNc1nn2c(-c3ccccc3)nnc2cc1C1CCC1`, the activity change, negative = inhibition is -2.68%.

For `Cc1ccc(S(=O)(=O)OCC(=O)Nc2ccc(C(=O)O)c(O)c2)cc1`, the activity change, negative = inhibition is 2.59%.

As for `NC(=O)Nc1cc(-c2ccc(CN3CCOCC3)cc2)sc1C(N)=O`, the activity change, negative = inhibition was -10.1%.

Regarding `Cc1cccc(-c2[nH]c(CNc3ccccc3F)nc2-c2ccc3ncnn3c2)n1`, the activity change, negative = inhibition was -32.1%.

With `CCCn1c(=O)c2[nH]c(-c3cnn(Cc4cccc(C(F)(F)F)c4)c3)nc2n(CC)c1=O`, the activity change, negative = inhibition is -10.8%.

On to `COc1cc2nccc(Oc3ccc(NC(=O)NC4CC4)c(Cl)c3)c2cc1C(N)=O`, for which the activity change, negative = inhibition is -21.3%.

For the compound `C[C@]12CC[C@@H]3c4ccc(OC(=O)c5ccccc5)cc4CC[C@H]3[C@@H]1CC[C@@H]2O`, the activity change, negative = inhibition was -3.2%.

In the case of `CCCCOc1c(C(=O)c2c(F)cc(C)cc2F)cnc2n[nH]cc12`, the Potency is 1.12 µM (active).

For the compound `NC(=O)c1cc[n+](CC2=C(C(=O)O)N3C(=O)[C@@H](NC(=O)[C@@H](c4ccccc4)S(=O)(=O)[O-])[C@H]3SC2)cc1`, the activity change, negative = inhibition is 2.35%.

Turning to `COc1ccc2c(Oc3ccc(NC(=O)c4c(C)n(CC(C)(C)O)n(-c5ccccc5)c4=O)cc3F)ccnc2c1`, the activity change, negative = inhibition was -8.07%.

Turning to `Oc1cc2c(cc1O)C1c3ccc(O)c(O)c3OCC1(O)C2` (stereo unspecified), the activity change, negative = inhibition was -5.64%.

`C=C[C@@H]1CN2CCC1C[C@H]2[C@H](O)c1ccnc2ccc(OC)cc12` (stereo partly specified): the activity change, negative = inhibition was -48.9%.

With `C=C(C)[C@@H]1CC[C@]2(C)CC[C@]3(C)[C@H](CC[C@@H]4[C@@]5(C)CC[C@H](O)C(C)(C)[C@H]5CC[C@]43C)[C@@H]12`, the outcome was inactive.

`C[C@@H](c1ncncc1F)[C@](O)(Cn1cncn1)c1ccc(F)cc1F`: the activity change, negative = inhibition was -26.1%.

With `COc1cc(C)c(Sc2cnc(NC(=O)c3ccc(CNC(C)C(C)C)cc3)s2)cc1C(=O)N1CCN(C(C)=O)CC1` (stereo unspecified), the activity change, negative = inhibition was -95.3%.

In the case of `COc1ccc(-n2nc(C(N)=O)c3c2C(=O)N(c2ccc(N4CCCCC4=O)cc2)CC3)cc1`, the result was inactive.

Take `CN1CC(=O)NC1=NC(=O)Nc1cccc(Cl)c1`: the activity change, negative = inhibition is -1.73%.

In the case of `CC(C(=O)O)c1ccc(C(=O)c2cccs2)cc1` (stereo unspecified), the result was inactive.

Turning to `CC1=C(/C=C/C(C)=C/C=C/C(C)=C\C(=O)O)C(C)(C)CCC1`, the activity change, negative = inhibition was -7.39% and the outcome was inactive.

For the origin of these results see PubChem BioAssay (NCATS).
